Source: PubChem BioAssay AID624351 (Southern Research Specialized Biocontainment Screening …, 2012)
Hit rate of the full screen: of about 2,400 compounds, about 1,400 (58%) were called active.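 How the source made its calls: active means inhibition of 30% or more at any tested dose; inconclusive means primary hits over the limit that were never retested; inactive means the rest.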 The set was probably picked from earlier hits. Some of the results follow.

Assay: coupled detection enzyme interference, dose response, artefact control for MgcRacGAP inhibitor project, biochemical, coupled enzyme counter-screen (AID 624351);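 further: signal is the ADP detection kit reading of free GDP without any GAP enzyme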
Details: ADP Hunter coupled enzyme counter-screen, fluorescence, no MgcRacGAP; series mostly up to 80 µM
For O=C(CN1CCN(c2ccc(O)cc2)CC1)NCC(=O)Nc1ccc(F)c(F)c1F, the IC50 was 61.8 µM (active).
For CC/C(=C\c1ccc(N(C)C)cc1)c1ccncc1, the IC50 was 29.7 µM (active).
With CN(C)c1ccc(NC(=O)COC(=O)CNC(=O)c2cccs2)cc1 the IC50 was 55.7 µM (active).
In the case of O=C(c1ccccc1)c1coc2ccc(O)c(Cl)c12, the IC50 is reported as 77.5 µM (active).
For CCN(CC)CCCNc1ccc2ncn3c4ccc(O)cc4c(=O)c1c23, the IC50 was “inactive”.
For O=C1/C(=C/c2ccc(O)c(O)c2)Oc2cc(O)ccc21, the IC50 was 28.2 µM (active).
With CC1(C)OC(=O)C(=NNc2ccc(O)cc2)C(=O)O1 the IC50 was 23.5 µM (active).
In the case of CN(C)CCNC(C(=O)Nc1cccc(C(F)(F)F)c1)c1ccccc1 (stereo not drawn), the IC50 is reported as “inactive”.
In the case of O=C(O)c1ccccc1NS(=O)(=O)c1ccc(N/N=C/c2ccc(O)c(O)c2)c([N+](=O)[O-])c1, the IC50 is reported as 69.8 µM (active).
For CCCN(CCO)CCCc1ccccc1, the IC50 was “inactive”.
With Cc1ccc(-c2cnc(NCc3cc4c(cc3[N+](=O)[O-])OCO4)n2C)cc1C the IC50 was “inactive”.
With CCCCNCC#CCOc1cc(C)ccc1C(C)C the IC50 was “inactive”.
For Cc1cc(-c2ccccc2)nc(N/N=C/c2ccc(O)cc2O)n1, the IC50 was 61.3 µM (active).
With O=C(COC(=O)c1ccccc1)Nc1ncc([N+](=O)[O-])s1 the IC50 was “inactive”.
In the case of NC(=NCCCCCCN=C(N)/N=C(\N)Nc1ccc(Cl)cc1)/N=C(\N)Nc1ccc(Cl)cc1, the IC50 is reported as “inactive”.
In the case of Nc1ccc2c(c1)Nc1ccccc1CC2, the IC50 is reported as 37.8 µM (active).
In the case of O=[S@]1Oc2ccccc2-c2ccccc21, the IC50 is reported as “inactive”.
For CCn1nc(C)c(Br)c1C(=O)Sc1ccccc1Cl, the IC50 was “inactive”.
For COc1ccc2nc(/N=C(\N)NC(=O)N3c4ccccc4Sc4ccccc43)nc(C)c2c1, the IC50 was “inactive”.
For O=C(Nc1ccccc1)C1=C(c2ccccc2)S(=O)(=O)CCS1(=O)=O, the IC50 was “inactive”.
For O=C(NC(NC(=S)Nc1ccc(Cl)c(Cl)c1)C(Cl)(Cl)Cl)c1ccco1 (stereo not drawn), the IC50 was “inactive”.
In the case of CCN(CC)c1ccc(C(=C2C=CC(=[N+](CC)CC)C=C2)c2ccccc2)cc1, the IC50 is reported as “inactive”.
In the case of O=C1NC(=S)S/C1=C1\Sc2ccccc2N1CCCS(=O)(=O)O, the IC50 is reported as “inactive”.
For Oc1ccc(N=Cc2cc(Br)c(N3CCOCC3)o2)cc1, the IC50 was 64.7 µM (active).
For CC1(C)O[C@@H]2[C@H](O1)[C@@H](COS(=O)(=O)O)O[C@H]2n1c(=S)[nH]c2c(=O)[nH]c(N)nc21, the IC50 was 55.7 µM (active).
For Brc1ccc(OCCCN2CCOCC2)cc1, the IC50 was “inactive”.
With COc1cc2cc(NC(C)=O)cc(NCc3ccccc3)c2cc1OC the IC50 was 61 µM (active).
With Cc1ccc(/C=N/n2c(-c3cccnc3)n[nH]c2=S)s1 the IC50 was 43.8 µM (active).
With Cc1ccccc1C(OCC(O)CN1CCN(CCO)CC1)c1ccccc1 (stereo not drawn) the IC50 was “inactive”.
For COc1cc(NCCC(=O)c2cccs2)c(OC)cc1Cl, the IC50 was 58.1 µM (active).
For CCOC(=O)/C(C#N)=C1/C(=O)N(Cc2ccccc2)c2ccccc21, the IC50 was “inactive”.
For CC(=O)Nc1ccc(NC(=O)C(C)OC(=O)COc2ccc(Nc3ccccc3)cc2)cc1 (stereo not drawn), the IC50 was “inactive”.
In the case of CCn1c(=O)n(CC)c2cc(N3CCCC3)c(NC(=O)c3cccc(Cl)c3)cc21, the IC50 is reported as “inactive”.
With COc1cc(/C=N/NC(=S)Nc2cccc(S(=O)(=O)N(C)C)c2)ccc1O the IC50 was 27.7 µM (active).
For COCCNCC(=O)Nc1ccc(C)c(S(=O)(=O)N2CCCCC2)c1, the IC50 was “inactive”.
In the case of O=C(O)CN1C(=O)/C(=C/c2ccc(SCc3ccccc3)o2)SC1=S, the IC50 is reported as “inactive”.
In the case of O=c1oc2cc(O)ccc2c2oc3cc(O)ccc3c12, the IC50 is reported as 54.1 µM (active).
For CCOc1cccc(CNc2ccc(O)cc2)c1OCc1ccc(Cl)cc1Cl, the IC50 was “inactive”.
With O=C(Nc1ccc(N2CCCCCC2)cc1)c1ccc[nH]1 the IC50 was 38.8 µM (active).
With O=C(CN1CCCCCC1)Nc1nc2ccccc2s1 the IC50 was “inactive”.
With COc1cc(CNc2ccc3[nH]c(=O)[nH]c3c2)ccc1OCc1ccccc1 the IC50 was “inactive”.
In the case of Cc1ccc2c(C)nc(/N=C(\N)NC(=O)N3c4ccccc4Sc4ccccc43)nc2c1, the IC50 is reported as “inactive”.
With Cc1ccc(C(C2=C(O)CC(C)(C)CC2=O)C2C(=O)CC(C)(C)CC2=O)o1 (stereo not drawn) the IC50 was “inactive”.
With COc1cc(/C=N/NC(=O)c2ccc(N3CCCC3=O)cc2)ccc1O the IC50 was 31.5 µM (active).
For N/C(=N\OC(=O)N1c2ccccc2Sc2ccccc21)c1ccccc1, the IC50 was “inactive”.
In the case of COc1cc(/C=N/Nc2cc(C)nc(NS(=O)(=O)c3ccccc3)n2)ccc1O, the IC50 is reported as 41 µM (active).
With COc1cc(/C=N/n2c(C3CCCCC3)n[nH]c2=S)ccc1O the IC50 was 51.8 µM (active).
In the case of CN1C=CC(=CC=C2C=CC(=O)C=C2)C=C1, the IC50 is reported as 23.1 µM (active).
In the case of COc1cc(/C=N/N2CCN(c3ccccc3OC)CC2)ccc1O, the IC50 is reported as 36.5 µM (active).
For Nc1ccc2c(c1)C(=O)c1cc(N)c(Cl)cc1-2, the IC50 was 49.2 µM (active).
With O=C(CN1CCCCCC1)NN(Cc1ccccc1)c1ccccc1 the IC50 was “inactive”.
For CCOc1cc(/C=N/NC(=O)CN2CCCCC2)ccc1O, the IC50 was 55.5 µM (active).
With Cc1sc2ncnc(N/N=C/c3ccc(O)cc3)c2c1C the IC50 was 48.3 µM (active).
With Cc1cc(C(=O)NNC(=O)/C=C/c2ccco2)c(C)o1 the IC50 was “inactive”.
In the case of Cc1ccc(/C=C2/C(=O)ON=C2c2ccccc2)o1, the IC50 is reported as “inactive”.
In the case of COc1ccc(/C=N/Nc2nc3ccccc3[nH]2)cc1OC, the IC50 is reported as 73.8 µM (active).
With COc1cc(/C=N/n2c(-c3cc(C)[nH]n3)n[nH]c2=S)cc(OC)c1O the IC50 was 55.6 µM (active).
With CCOC(=O)COc1ccc2c(c1)C(=O)CC1(CCCCC1)O2 the IC50 was “inactive”.
With COc1ccc(N2CCN(C(c3cccs3)C(C)NC(=O)c3ccco3)CC2)cc1 (stereo not drawn) the IC50 was “inactive”.
With Cc1cc(O)ccc1N/C=C1\CCCC1=O the IC50 was 21 µM (active).
In the case of CCOC(=O)C1CCCN(C2=NC(=O)/C(=C/c3ccc(O)c(OC)c3)S2)C1 (stereo not drawn), the IC50 is reported as 22.8 µM (active).
In the case of COc1cc(/C=N/NC(=O)c2c(-c3ccccc3)noc2C)ccc1O, the IC50 is reported as 50.7 µM (active).
For CCN(CC)S(=O)(=O)c1ccc(N/N=C/c2ccc(O)cc2)nc1, the IC50 was 38 µM (active).
For CC(NCCCOc1cccc2ccccc12)c1ccccc1 (stereo not drawn), the IC50 was “inactive”.
In the case of COc1ccc(NC(C)c2cc(Cl)ccc2O)cc1 (stereo not drawn), the IC50 is reported as 61.5 µM (active).
In the case of Cc1sc2ncnc(N(C)CCc3ccccn3)c2c1C, the IC50 is reported as “inactive”.
For CN(C)c1ccc(N=C/C=C2/N(C)c3ccccc3C2(C)C)cc1, the IC50 was 20.6 µM (active).
With CN(C)CCNc1ccc2ncn3c4ccc(O)cc4c(=O)c1c23 the IC50 was “inactive”.
For CCN(CC)S(=O)(=O)c1cccc(NC(=O)CNC2CCCCCC2)c1, the IC50 was “inactive”.
With C/C(=N\Nc1nc2ccccc2[nH]1)c1ccc(C)o1 the IC50 was 82.2 µM (active).
For COc1cc(/C=N/N=C2/SCC(=O)N2c2ccc(O)cc2)ccc1O, the IC50 was 48.1 µM (active).
In the case of O=C(CNCc1ccco1)Nc1ccc(N2CCCCCC2)cc1, the IC50 is reported as “inactive”.
In the case of COc1cc(C2NC(=O)C(C#N)=C(Nc3cccc(C)c3)S2)ccc1O (stereo not drawn), the IC50 is reported as “inactive”.
With COc1cc(CN2CCN(C(=O)c3cccc4ccccc34)CC2)cc(OC)c1OC the IC50 was “inactive”.
In the case of COc1cc(OC)c(OC)cc1/C=N/N(C)c1ccccc1, the IC50 is reported as 56.4 µM (active).
With Cc1ccc(C)c(OCCCCN2CCCCC2)c1 the IC50 was “inactive”.
For CCN1/C(=C/c2ccc3cc(C)ccc3[n+]2CC)Sc2ccccc21, the IC50 was “inactive”.
With CCC(CC)NCc1ccc2c(c1)c1ccccc1n2CC the IC50 was “inactive”.
In the case of CC1(C)CC[C@]2(C(=O)n3ccnc3)CC[C@]3(C)[C@H](C(=O)C=C4[C@@]5(C)C=C(C#N)C(=O)C(C)(C)[C@@H]5CC[C@]43C)[C@@H]2C1, the IC50 is reported as “inactive”.
With COc1ccc(NCc2ccc([N+](=O)[O-])s2)c(OC)c1 the IC50 was 33.3 µM (active).
In the case of COc1cc2c[n+](C)c3c4ccccc4ccc3c2cc1OC, the IC50 is reported as “inactive”.
With Cc1cccc(CN2CCN(C(C)C(=O)NC(C)c3ccccc3)CC2)c1 (stereo not drawn) the IC50 was “inactive”.
For COc1ccc(C(=O)Nc2ccc(N3CCCCCC3)cc2)cc1S(=O)(=O)N1CCOCC1, the IC50 was “inactive”.
In the case of COc1cc(/C=C2\SC(=Nc3c(C)n(C)n(-c4ccccc4)c3=O)NC2=O)ccc1O, the IC50 is reported as 44.4 µM (active).
For O=c1c2ccccc2sn1-c1ccc(F)cc1, the IC50 was “inactive”.
With Cc1ccccc1CN(C)CCc1ccccn1 the IC50 was “inactive”.
For CCN(CC)CCCNCC(=O)Nc1cc(C)on1, the IC50 was “inactive”.
In the case of CCN(CC)c1ccc(/C=N/N2CCN(Cc3ccccc3)CC2)cc1, the IC50 is reported as 75.1 µM (active).
With COc1cc(NC(=O)COC(=O)/C=C/c2ccc(O)c(OC)c2)cc(OC)c1 the IC50 was 36.1 µM (active).
In the case of COc1cc(OC)c2cc[nH]c2c1, the IC50 is reported as 80.5 µM (active).
With COc1cc(OC)c(C(=O)Nc2ccc(N(C)C)cc2)cc1OC the IC50 was 27.2 µM (active).
With COc1cc(CN2CCC(C(=O)N3CCCC(C)C3)CC2)cc(Br)c1O (stereo not drawn) the IC50 was “inactive”.
With CC1(C)CC(=O)C=C(Nc2ccc(O)cc2)C1 the IC50 was 25.9 µM (active).
In the case of O=[N+]([O-])/C=C/c1cc2ccccc2[nH]1, the IC50 is reported as “inactive”.
In the case of Cc1cc(=O)oc2c(O)c(O)ccc12, the IC50 is reported as 28.8 µM (active).
For O=C(/C=C\c1ccco1)c1ccc(NC(=O)c2ccco2)cc1, the IC50 was “inactive”.
In the case of COc1cc(/C=N/Nc2nc3ccccc3[nH]2)ccc1O, the IC50 is reported as 17.9 µM (active).
With N=C(N)c1ccc(N=Nc2c(O)ccc3c2[nH]c2ccccc23)cc1 the IC50 was 18 µM (active).
In the case of N#CC1=C(Nc2ccccc2Cl)SC(c2ccccc2O)NC1=O (stereo not drawn), the IC50 is reported as “inactive”.
For Cc1[nH]c2ccccc2c1/C=N\NC(=O)CNc1ccc2c(c1)OCO2, the IC50 was “inactive”.
In the case of O=c1c2cc(F)ccc2sn1-c1ccccc1Cl, the IC50 is reported as “inactive”.
For O=c1oc(-c2ccc(O)c(O)c2)cc2cc(O)cc(O)c12, the IC50 was 23 µM (active).
With Cc1cc(C)c(OCCCCN2CCC(C)CC2)c(Br)c1 the IC50 was “inactive”.
In the case of COc1ccc(NC2CCCN(C(=O)c3cccc(N(C)C)c3)C2)cc1 (stereo not drawn), the IC50 is reported as 74.8 µM (active).
In the case of COc1cc(/C=C2\C(=O)N(C)C(=S)N2C)ccc1O, the IC50 is reported as 30.2 µM (active).
For CCN(CC)CCCNCC(=O)Nc1ccc2c(c1)CCC2, the IC50 was “inactive”.
For CCOC(=O)N/N=C/c1ccc(N2CCOCC2)s1, the IC50 was 53 µM (active).
With CN(C)c1ccc2cc(S(=O)(=O)O)cc(O)c2c1 the IC50 was 75 µM (active).
